From PMC7862700, “An all-to-all approach to the identification of sequence-specific readers for epigenetic DNA modifications on cytosine” come the findings set out here.

Holding throughout (test): DAPPL (digital affinity profiling via proximity ligation, sequencing); 10 mM Tris-HCl pH 7.5, 50 mM NaCl, 1 mM DTT, 4% glycerol, room temperature, 30 min; GST-TFs on glutathione beads, 16-mer random dsDNA library, 0.1% formaldehyde crosslink after washing; high values mean tight binding
In one experiment the target is T1, FLI1 (Homo sapiens, UniProt Q01543 1-452).
T1 sequence: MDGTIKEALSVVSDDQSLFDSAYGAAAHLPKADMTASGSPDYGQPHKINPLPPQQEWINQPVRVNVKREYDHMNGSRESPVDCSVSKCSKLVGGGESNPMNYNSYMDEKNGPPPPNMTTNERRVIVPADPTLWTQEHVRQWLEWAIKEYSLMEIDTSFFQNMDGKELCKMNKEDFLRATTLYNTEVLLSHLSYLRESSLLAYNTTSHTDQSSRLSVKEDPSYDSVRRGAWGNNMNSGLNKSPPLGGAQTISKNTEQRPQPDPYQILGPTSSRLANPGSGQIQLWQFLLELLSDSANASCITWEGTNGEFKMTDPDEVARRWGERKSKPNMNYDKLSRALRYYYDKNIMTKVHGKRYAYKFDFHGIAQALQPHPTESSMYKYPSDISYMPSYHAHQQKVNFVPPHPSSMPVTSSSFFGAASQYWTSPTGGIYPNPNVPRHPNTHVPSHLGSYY
The following applies: protein: recombinant; tags: N-terminal GST; dsDNA, one strand shown. In short, it runs like this:
(§1)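 Binding signal is each hexamer's read frequency for a factor divided by its frequency in the tag-only sample. The factors were GST-fused human transcription factors from yeast, captured on glutathione beads, DNA-barcoded and pooled with that sample. Pools were incubated with 200 nmole of a random double-stranded 16-mer DNA library in Tris/NaCl/DTT/glycerol buffer at room temperature for 30 min, then washed, crosslinked with 0.1% formaldehyde, proximity-ligated with BsaI/T4 ligase (1 h, 37 °C), PCR-amplified and sequenced on an Illumina NextSeq500.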

The target in a further experiment is T2, ELK1 (Homo sapiens, UniProt P19419 1-428).
T2 sequence: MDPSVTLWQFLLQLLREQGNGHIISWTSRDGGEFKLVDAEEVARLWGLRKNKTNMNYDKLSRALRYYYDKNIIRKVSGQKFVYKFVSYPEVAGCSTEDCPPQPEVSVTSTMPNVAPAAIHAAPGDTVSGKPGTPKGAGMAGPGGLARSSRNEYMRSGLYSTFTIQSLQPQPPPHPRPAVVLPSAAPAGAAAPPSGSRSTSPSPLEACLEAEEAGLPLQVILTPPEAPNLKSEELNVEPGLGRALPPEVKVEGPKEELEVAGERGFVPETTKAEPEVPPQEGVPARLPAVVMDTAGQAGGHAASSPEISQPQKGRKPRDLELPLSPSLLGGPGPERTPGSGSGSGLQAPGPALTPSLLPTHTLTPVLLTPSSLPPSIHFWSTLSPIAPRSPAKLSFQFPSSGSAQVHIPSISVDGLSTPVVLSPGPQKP
The note with it: protein: recombinant; tags: N-terminal GST; dsDNA, one strand shown. A digest of the protocol:
as §1

Another experiment concerns the target T3, GABPA (Homo sapiens, UniProt Q06546 1-454).
T3 sequence: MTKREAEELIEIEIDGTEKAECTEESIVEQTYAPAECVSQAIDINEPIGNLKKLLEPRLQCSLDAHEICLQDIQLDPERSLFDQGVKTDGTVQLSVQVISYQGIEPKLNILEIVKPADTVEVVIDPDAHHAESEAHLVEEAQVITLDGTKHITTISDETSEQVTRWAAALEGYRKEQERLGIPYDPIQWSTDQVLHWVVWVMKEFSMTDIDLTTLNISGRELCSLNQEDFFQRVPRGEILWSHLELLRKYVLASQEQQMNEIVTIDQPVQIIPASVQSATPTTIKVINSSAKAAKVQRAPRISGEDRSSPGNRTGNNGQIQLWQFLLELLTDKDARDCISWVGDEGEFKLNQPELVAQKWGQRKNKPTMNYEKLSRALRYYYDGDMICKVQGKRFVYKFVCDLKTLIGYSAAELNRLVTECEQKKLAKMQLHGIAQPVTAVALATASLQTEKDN
The following applies: protein: recombinant; tags: N-terminal GST; dsDNA, one strand shown. In short, it runs like this:
as §1

A further experiment deals with T4, ERG (Homo sapiens, UniProt P11308 1-479).
T4 sequence: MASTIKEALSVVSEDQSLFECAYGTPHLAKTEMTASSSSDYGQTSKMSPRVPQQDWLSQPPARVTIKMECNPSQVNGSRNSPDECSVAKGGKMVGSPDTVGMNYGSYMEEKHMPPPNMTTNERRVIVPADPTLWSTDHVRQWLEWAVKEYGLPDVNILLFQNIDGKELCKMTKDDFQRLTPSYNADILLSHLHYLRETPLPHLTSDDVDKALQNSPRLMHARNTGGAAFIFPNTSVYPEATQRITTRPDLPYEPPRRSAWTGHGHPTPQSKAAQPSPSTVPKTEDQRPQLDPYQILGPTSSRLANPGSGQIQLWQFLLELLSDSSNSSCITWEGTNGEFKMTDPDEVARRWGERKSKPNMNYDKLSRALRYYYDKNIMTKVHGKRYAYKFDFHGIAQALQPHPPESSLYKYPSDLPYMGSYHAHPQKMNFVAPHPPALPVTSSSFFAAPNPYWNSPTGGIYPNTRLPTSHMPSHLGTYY
The note with it: protein: recombinant; tags: N-terminal GST; dsDNA, one strand shown. A digest of the protocol: as §1

In another experiment the target is T5, EHF (Homo sapiens, UniProt Q9NZC4 1-300).
T5 sequence: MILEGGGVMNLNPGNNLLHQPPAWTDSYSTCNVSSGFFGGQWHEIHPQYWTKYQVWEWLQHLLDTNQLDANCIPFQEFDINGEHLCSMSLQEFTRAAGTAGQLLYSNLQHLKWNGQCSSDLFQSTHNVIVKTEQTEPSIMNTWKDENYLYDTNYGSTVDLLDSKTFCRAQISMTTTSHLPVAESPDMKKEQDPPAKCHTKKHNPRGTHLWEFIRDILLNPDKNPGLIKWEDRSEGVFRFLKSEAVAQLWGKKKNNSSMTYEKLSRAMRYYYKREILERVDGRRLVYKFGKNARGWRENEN
The note with it: protein: recombinant; tags: N-terminal GST; dsDNA, one strand shown. A digest of the protocol:
as §1

A further experiment addresses SPI1 (Homo sapiens, UniProt P17947 1-270). The note with it: protein: recombinant; tags: N-terminal GST; dsDNA, one strand shown. A digest of the protocol:
as §1

For another experiment, the target named is T6, ELK3 (Homo sapiens, UniProt P41970 1-407).
T6 sequence: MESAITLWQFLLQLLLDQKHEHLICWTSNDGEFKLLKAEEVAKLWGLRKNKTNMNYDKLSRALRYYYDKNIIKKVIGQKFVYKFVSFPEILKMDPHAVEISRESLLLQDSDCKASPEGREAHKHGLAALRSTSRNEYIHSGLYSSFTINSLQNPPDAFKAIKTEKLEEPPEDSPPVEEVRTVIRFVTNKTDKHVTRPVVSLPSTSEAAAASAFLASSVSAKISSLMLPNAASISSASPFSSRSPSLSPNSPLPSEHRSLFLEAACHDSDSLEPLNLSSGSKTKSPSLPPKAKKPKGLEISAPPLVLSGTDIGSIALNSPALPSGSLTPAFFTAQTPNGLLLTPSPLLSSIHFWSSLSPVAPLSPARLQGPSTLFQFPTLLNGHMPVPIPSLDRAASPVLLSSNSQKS
The note with it: protein: recombinant; tags: N-terminal GST; dsDNA, one strand shown. In short, it runs like this:
as §1

The target in a further experiment is T7, FEV (Homo sapiens, UniProt Q99581 1-238).
T7 sequence: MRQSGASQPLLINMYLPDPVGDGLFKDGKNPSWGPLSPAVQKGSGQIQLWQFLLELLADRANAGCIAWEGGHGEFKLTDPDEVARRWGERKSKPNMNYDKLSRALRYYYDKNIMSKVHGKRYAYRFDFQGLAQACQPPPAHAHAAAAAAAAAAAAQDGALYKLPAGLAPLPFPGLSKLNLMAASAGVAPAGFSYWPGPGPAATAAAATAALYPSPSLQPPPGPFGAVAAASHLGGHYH
The following applies: protein: recombinant; tags: N-terminal GST; dsDNA, one strand shown. In short, it runs like this: as §1

For another experiment, the target named is ETV5 (Homo sapiens, UniProt P41161 1-510). The note with it: protein: recombinant; tags: N-terminal GST; dsDNA, one strand shown. In short, it runs like this: as §1
The next experiment deals with HSF1 (Homo sapiens, UniProt Q00613 1-529). The note with it: protein: recombinant; tags: N-terminal GST; chain copies: 3; dsDNA, one strand shown. In short, it runs like this:
as §1

The target in the next experiment is T8, ELK4 (Homo sapiens, UniProt P28324-2 1-405).
T8 sequence: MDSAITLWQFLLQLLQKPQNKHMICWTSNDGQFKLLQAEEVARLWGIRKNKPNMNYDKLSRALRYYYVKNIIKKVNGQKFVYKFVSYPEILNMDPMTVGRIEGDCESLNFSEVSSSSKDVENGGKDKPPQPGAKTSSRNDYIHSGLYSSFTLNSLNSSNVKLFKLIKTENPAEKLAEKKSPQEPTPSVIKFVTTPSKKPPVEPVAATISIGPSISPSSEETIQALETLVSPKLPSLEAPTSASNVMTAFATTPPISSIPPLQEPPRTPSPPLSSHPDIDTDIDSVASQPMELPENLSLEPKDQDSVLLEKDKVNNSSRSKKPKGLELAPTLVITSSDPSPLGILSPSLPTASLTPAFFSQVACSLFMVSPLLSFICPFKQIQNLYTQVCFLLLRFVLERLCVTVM
The note with it: protein: recombinant; tags: N-terminal GST; dsDNA, one strand shown. A digest of the protocol:
as §1

Another experiment addresses T9, ETV2 (Homo sapiens, UniProt O00321 1-342).
T9 sequence: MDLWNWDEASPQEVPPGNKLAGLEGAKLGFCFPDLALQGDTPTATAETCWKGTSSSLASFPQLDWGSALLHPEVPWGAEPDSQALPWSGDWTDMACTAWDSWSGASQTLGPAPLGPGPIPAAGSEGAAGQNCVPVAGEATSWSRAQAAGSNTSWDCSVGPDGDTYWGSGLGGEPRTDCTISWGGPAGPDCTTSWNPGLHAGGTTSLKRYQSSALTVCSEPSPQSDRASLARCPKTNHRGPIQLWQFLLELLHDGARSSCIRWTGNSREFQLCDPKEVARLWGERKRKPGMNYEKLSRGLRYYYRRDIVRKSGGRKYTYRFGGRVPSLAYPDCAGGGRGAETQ
The note with it: protein: recombinant; tags: N-terminal GST; dsDNA, one strand shown. A digest of the protocol: as §1

The next experiment concerns the target CRX (Homo sapiens, UniProt O43186 1-299). The following applies: protein: recombinant; tags: N-terminal GST; dsDNA, one strand shown. In short, it runs like this:
as §1

For a further experiment, the target named is ETV1 (Homo sapiens, UniProt P50549 1-477). The following applies: protein: recombinant; tags: N-terminal GST; dsDNA, one strand shown. In short, it runs like this:
as §1

Sequence of HSF1 (Q00613 whole entry): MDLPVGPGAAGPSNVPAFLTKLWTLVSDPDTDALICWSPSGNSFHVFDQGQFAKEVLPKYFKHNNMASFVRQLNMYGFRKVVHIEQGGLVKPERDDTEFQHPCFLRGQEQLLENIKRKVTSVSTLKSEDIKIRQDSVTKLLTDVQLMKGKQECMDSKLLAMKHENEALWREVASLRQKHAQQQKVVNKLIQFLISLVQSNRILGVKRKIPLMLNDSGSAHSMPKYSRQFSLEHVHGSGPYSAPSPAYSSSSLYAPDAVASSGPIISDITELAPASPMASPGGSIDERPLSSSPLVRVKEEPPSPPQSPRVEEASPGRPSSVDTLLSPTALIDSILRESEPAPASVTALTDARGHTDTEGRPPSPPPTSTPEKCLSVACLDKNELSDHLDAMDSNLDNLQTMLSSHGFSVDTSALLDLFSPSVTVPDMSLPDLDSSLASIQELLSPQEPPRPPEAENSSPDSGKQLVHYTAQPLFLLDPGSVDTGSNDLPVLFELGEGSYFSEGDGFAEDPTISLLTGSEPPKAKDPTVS
Sequence of ETV5 (P41161 whole entry): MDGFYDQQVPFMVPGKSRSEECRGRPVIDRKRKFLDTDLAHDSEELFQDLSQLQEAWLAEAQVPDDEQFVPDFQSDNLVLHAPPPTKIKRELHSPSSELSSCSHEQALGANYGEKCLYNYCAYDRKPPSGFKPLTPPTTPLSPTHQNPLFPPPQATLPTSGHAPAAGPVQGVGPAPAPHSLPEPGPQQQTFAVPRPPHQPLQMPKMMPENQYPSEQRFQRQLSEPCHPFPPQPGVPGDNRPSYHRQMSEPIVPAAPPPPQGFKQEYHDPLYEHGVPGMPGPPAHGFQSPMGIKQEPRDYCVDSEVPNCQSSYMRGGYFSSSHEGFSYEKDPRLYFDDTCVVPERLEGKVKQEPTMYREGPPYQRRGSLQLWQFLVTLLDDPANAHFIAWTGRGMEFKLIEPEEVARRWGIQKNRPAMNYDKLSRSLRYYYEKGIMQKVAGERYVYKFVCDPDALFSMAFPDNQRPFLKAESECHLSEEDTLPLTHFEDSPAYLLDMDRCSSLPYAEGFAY
Sequence of CRX (O43186 whole entry): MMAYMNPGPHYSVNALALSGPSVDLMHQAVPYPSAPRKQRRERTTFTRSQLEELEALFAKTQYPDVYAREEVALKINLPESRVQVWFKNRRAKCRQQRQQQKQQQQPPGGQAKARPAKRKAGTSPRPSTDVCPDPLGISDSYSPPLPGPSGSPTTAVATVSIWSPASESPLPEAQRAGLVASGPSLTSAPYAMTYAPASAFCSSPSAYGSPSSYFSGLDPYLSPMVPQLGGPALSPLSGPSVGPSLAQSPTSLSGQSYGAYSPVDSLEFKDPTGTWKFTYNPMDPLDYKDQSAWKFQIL
Sequence of ETV1 (P50549 whole entry): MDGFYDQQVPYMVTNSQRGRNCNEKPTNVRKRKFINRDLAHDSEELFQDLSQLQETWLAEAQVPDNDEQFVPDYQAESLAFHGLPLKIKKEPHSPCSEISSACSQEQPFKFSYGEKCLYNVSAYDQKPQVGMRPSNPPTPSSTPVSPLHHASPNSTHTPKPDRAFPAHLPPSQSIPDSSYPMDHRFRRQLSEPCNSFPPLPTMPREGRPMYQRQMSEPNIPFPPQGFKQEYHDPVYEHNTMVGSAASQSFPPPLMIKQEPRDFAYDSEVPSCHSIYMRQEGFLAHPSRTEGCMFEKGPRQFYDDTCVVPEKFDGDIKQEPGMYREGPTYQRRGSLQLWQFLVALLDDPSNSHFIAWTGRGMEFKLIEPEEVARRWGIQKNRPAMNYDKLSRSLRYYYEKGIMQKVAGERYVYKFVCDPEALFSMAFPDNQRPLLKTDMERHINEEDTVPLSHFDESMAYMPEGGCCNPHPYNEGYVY

Consider GGCATT, for which the binding signal was 1.08 fold enrichment (6-mer frequency, TF over GST control) with FLI1; 1.05 fold enrichment (6-mer frequency, TF over GST control) with ELK1; 1.04 fold enrichment (6-mer frequency, TF over GST control) with GABPA; 1.04 fold enrichment (6-mer frequency, TF over GST control) with ERG; 1.01 fold enrichment (6-mer frequency, TF over GST control) with EHF; 1.05 fold enrichment (6-mer frequency, TF over GST control) with SPI1. Further, the binding signal was 1.14 fold enrichment (6-mer frequency, TF over GST control) with ELK3; 1.04 fold enrichment (6-mer frequency, TF over GST control) with FEV; 1.05 fold enrichment (6-mer frequency, TF over GST control) in the experiment with ETV5; 1.12 fold enrichment (6-mer frequency, TF over GST control) in the experiment with HSF1; 1.08 fold enrichment (6-mer frequency, TF over GST control) in the experiment with ELK4; 1.02 fold enrichment (6-mer frequency, TF over GST control) with ETV2. The binding signal with CRX is 1.29 fold enrichment (6-mer frequency, TF over GST control); with ETV1, 1.1 fold enrichment (6-mer frequency, TF over GST control).
